Records with an inconclusive call do not appear. Calls of active or inactive are those of the source.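 How the source made its calls, unless noted: active means binding below the plate cutoff, the plate median minus 3 SD, with a reading above zero; inconclusive means below the plate cutoff but reading exactly zero; inactive means the rest.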
How the values were obtained:
[1] = yeast TOR pathway RPL19A-GFP modulators, primary screen, cell-based, S. cerevisiae, multiplex flow cytometry (AID 1862; in the data active means percent of DMSO control GFP below about 86%;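 further: lower values mimic rapamycin by blocking the RPL19A rise seen in DMSO cells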); conditions: S. cerevisiae RPL19A-GFP strain, flow cytometry fluorescence, 3 h; at 10 µM; stronger effect = lower value
[2] = modulators of MEP2-GFP levels in yeast, primary screen, S. cerevisiae, multiplex flow cytometry (AID 1867;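 active means GFP response, as percent of the DMSO control, above the screen-wide mean plus 3 SD, about 139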;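 further: median GFP channel fluorescence of barcode-gated MEP2-GFP cells measured by flow cytometry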); conditions: S. cerevisiae MEP2-GFP strain, 3 h, at 10 µM, stronger effect = higher value, 100% means same as DMSO wells
[3] = modulators of CIT2-GFP expression in yeast, primary screen, S. cerevisiae, GFP fusion, multiplex flow cytometry (AID 1870;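 active means percent response above a set limit, the screen-wide mean plus 3 SD, cut at about 130% in these data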;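 further: barcoded CIT2-GFP strain pooled with four other GFP strains with rapamycin as positive control; median GFP fluorescence per well over plate mean of DMSO wells so 100% = DMSO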); conditions: 3 h, at 10 µM, stronger effect = higher value
[4] = modulators of LAP4-GFP expression in yeast, primary screen, S. cerevisiae, multiplex flow cytometry (AID 1873;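 active means GFP signal, as percent of the solvent control, above the screen mean plus 3 SD, about 149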); conditions: 3 h, at 10 µM, stronger effect = higher value
[5] = modulators of AGP1-GFP expression in yeast TOR pathway, primary screen, cell-based, multiplex flow cytometry, S. cerevisiae (AID 1887;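 active means GFP signal above the screen-wide mean plus 3 SD, that is over about 124.5% of the solvent control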;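 further: AGP1-GFP fusion strain of S. cerevisiae within a five-strain barcoded multiplex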); conditions: 3 h, at 10 µM, stronger effect = higher value
[6] = inhibitors of CD8+ T cell-vesicle binding, pilot screen, LFA-1/ICAM-1 modulator project, MLPCN validation set, flow cytometry (AID 2523;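 active means response below a set limit, under 55% cells CD8-positive and vesicle-bound, and CD8 cells' 90th-percentile brightness under 279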;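 on vesicle binding response: mean PE anti-B7-1 fluorescence of CD8+ cells relative to row control; 100% = QL9-loaded vesicles with DMSO vehicle in the same plate row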); conditions: 2C mouse CD8+ T cells, at 7 µM, stronger effect = lower value; double positive events: measured here: CD8+/vesicle+ event percentage
[7] = molecular target: Integrin beta-1 (Homo sapiens) + Integrin alpha-4 (Homo sapiens) (UniProt P13612+P05556); test: inhibition of HUTS-21 binding to VLA-4, pilot screen, VLA-4 allosteric modulator project, U937 cells, HUTS-21 mAb, flow cytometry, validation set (AID 2674;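 active means inhibition above 50%, about 3 SD of the validation set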;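 further: antibody binding induced by the VLA-4 ligand LDV present at three times its Kd; 0% = LDV ligand with antibody and no compound and 100% = antibody without LDV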); conditions: HUTS-21 LIBS mAb binding, at 6.7 µM, stronger effect = higher value, binding induced by LDV ligand
Integrin beta-1 (Homo sapiens) + Integrin alpha-4 (Homo sapiens), sequence (P05556 whole entry, looked up): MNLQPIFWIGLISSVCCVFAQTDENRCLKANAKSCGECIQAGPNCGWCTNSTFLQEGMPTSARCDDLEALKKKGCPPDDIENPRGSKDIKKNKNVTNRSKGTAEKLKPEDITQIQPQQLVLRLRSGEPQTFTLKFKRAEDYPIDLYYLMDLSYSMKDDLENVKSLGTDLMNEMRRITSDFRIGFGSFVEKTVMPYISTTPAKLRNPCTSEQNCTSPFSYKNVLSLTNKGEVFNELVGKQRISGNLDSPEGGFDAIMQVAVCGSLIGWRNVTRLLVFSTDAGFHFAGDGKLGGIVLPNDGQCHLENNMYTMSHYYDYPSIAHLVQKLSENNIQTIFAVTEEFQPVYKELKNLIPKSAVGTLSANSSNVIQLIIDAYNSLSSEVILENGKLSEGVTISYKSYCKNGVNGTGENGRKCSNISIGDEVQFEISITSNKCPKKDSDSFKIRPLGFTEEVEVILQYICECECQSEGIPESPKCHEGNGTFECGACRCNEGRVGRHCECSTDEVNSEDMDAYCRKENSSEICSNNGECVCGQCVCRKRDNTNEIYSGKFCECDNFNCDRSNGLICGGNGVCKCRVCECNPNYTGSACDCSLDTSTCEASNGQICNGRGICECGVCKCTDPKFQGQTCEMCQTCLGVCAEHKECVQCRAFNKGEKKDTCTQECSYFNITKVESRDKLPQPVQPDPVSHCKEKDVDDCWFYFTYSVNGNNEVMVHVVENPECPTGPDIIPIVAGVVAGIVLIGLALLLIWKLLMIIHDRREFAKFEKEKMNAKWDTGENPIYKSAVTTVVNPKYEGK
Integrin beta-1 (Homo sapiens) + Integrin alpha-4 (Homo sapiens), sequence (P13612 whole entry, looked up): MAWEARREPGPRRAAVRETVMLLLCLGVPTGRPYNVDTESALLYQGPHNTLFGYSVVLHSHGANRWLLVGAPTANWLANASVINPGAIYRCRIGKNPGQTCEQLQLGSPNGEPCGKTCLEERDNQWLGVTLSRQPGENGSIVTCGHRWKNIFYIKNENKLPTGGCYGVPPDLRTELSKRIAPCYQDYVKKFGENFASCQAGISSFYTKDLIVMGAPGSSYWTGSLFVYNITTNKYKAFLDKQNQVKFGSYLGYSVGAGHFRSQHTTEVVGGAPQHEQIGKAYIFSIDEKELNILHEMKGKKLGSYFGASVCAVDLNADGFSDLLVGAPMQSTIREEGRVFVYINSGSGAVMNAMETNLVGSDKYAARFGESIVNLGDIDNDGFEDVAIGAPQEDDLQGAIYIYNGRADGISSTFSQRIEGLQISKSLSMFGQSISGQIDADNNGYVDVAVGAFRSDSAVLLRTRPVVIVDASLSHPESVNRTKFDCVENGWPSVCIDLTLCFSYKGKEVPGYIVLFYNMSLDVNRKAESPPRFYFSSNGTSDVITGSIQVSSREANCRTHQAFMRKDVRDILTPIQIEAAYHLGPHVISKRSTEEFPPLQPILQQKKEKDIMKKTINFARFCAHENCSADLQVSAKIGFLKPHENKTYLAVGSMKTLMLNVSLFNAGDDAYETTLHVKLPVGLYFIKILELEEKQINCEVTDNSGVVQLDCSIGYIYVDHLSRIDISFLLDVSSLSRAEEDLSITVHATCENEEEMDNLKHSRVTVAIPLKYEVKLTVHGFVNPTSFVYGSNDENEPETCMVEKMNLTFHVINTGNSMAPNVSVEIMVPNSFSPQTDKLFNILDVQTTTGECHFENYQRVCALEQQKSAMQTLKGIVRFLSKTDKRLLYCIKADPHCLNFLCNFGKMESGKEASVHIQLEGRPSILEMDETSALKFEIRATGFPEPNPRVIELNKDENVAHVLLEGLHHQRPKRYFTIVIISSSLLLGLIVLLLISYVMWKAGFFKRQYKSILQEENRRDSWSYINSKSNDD

[8] = superoxide lowering in aged yeast cells, pilot screen, validation compound set (AID 2706;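 active means superoxide response below 65% of plate, a cut near 3 SD across the whole screen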;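 further: yeast exposed to compound for one week at 30 degrees C before staining; 100% = mean of all compound wells on the same plate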); conditions: S. cerevisiae aging, superoxide DHE fluorescence; at 10 µM, stronger effect = lower value
[9] = molecular target: Beta-adrenergic receptor kinase 1 (Homo sapiens) (UniProt P25098); test: GRK2 binders displacing RNA aptamer, biochemical, validation, human GRK2, bead flow cytometry (AID 488806;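 active means aptamer binding inhibition above 30%, about 3 SD of noise from non-fluorescent compounds; inactive means inhibition at or below 30%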); conditions: bead-bound GRK2, FAM-aptamer displacement, at 10 µM, stronger effect = higher value
Beta-adrenergic receptor kinase 1 (Homo sapiens), sequence (P25098 whole entry, looked up): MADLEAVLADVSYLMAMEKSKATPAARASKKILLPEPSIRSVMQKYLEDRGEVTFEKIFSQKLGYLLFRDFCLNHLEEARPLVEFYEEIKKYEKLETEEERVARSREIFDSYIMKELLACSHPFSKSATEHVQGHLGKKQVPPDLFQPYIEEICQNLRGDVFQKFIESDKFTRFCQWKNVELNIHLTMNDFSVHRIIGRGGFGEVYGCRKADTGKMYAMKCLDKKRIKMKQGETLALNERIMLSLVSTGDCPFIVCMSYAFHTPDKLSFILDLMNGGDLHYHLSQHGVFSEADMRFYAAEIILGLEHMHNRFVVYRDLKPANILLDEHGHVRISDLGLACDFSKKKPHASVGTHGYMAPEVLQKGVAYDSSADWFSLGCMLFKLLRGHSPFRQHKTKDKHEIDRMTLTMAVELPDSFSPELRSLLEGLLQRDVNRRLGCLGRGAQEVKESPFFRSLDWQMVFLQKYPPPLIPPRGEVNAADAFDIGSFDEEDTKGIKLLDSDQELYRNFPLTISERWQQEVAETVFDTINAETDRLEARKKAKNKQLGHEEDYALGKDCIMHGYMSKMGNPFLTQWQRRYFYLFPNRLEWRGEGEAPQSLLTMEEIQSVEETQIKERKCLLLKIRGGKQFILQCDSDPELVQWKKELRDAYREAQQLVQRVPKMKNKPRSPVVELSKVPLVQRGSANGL

[10] = molecular target: AP-2 complex subunit beta (Homo sapiens) (UniProt P63010); test: inhibitors of arrestin peptide binding to AP2, pilot screen, biochemical, validation set, GST-AP2 beads, flow cytometry (AID 504541;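 active means inhibition above 54%, about 3 SD of non-fluorescent compounds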;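 further: AP2 carries R879A mutation and is captured from E. coli lysate; bead-bound FITC arrestin peptide fluorescence measuring arrestin peptide binding to AP2; 0% = DMSO wells and 100% = excess unlabeled arrestin peptide control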); conditions: FITC arrestin peptide, at 10 µM, stronger effect = higher value, AP2 beta2 appendage fragment, R879A mutant
AP-2 complex subunit beta (Homo sapiens), sequence (P63010 whole entry, looked up, the tested form may be a part, one chain of several): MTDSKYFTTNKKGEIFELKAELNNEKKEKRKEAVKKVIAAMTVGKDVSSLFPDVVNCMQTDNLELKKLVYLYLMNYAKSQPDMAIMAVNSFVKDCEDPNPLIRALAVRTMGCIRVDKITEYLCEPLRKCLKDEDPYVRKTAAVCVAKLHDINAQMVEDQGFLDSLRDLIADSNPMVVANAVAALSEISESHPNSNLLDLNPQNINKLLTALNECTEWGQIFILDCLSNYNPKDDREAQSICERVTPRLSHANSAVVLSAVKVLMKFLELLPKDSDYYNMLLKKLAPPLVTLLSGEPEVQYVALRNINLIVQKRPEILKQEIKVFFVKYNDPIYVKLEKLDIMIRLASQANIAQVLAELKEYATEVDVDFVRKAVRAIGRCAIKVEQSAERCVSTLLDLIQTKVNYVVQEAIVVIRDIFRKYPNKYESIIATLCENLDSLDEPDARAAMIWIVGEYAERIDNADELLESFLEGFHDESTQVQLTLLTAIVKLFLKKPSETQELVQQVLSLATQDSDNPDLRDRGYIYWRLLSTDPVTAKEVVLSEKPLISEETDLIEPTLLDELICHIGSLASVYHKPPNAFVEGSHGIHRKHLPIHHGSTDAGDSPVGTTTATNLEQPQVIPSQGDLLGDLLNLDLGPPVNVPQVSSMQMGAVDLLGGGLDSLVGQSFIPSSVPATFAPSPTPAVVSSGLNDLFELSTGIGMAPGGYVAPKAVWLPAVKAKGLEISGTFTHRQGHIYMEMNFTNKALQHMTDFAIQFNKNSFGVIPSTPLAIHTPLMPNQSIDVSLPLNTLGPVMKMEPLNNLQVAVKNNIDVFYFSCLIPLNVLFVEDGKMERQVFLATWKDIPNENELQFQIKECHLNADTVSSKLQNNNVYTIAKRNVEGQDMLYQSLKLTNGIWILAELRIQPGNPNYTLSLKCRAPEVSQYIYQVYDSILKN

[11] = yeast V-ATPase proton transport modulators, S. cerevisiae, pHLuorin, HTS validation (AID 504600; in the data active means response above about 15%;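 further: plate controls were DMSO for no effect and reference compound for full effect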); conditions: S. cerevisiae pHLuorin cytosolic pH, at 10 µM, stronger effect = higher value
[12] = test system: anti-desmoglein-3 scFv antibody binding to human DSG3; test: inhibitors of anti-DSG3 scFv binding to DSG3, pilot screen, biochemical, validation compound set, bead-based, flow cytometry (AID 588368); conditions: Protein G beads, DSG3-Fc, scFv-GFP binding, at 10 µM, stronger effect = lower value;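 further: signal is the median channel fluorescence of bead-bound GFP antibody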
[13] = inhibitors of fungal efflux pumps CDR1, CDR2, MDR1, pilot screen, validation compound set, multiplex, phenotypic (AID 588506;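 active means efflux inhibition above 0.42, the validation set average plus 4 SD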;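 further: Nile Red retained in cells so higher fluorescence means more efflux inhibition; 0 = negative control wells and 1 = enniatin B 25 µM full block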); conditions: S. cerevisiae pump-expressing triplex, Nile Red efflux flow cytometry; at 10 µM; stronger effect = higher value; the pumps come from Candida albicans
[14] = molecular target: ATP-binding cassette sub-family B member 6 (Homo sapiens) (UniProt Q9NP58); test: ABCB6 transporter inhibitors, pilot screen, K562-ABCB6 cells, flow cytometry, validation set (AID 588550;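 active means inhibition above the screen-wide mean plus 3 SD, about 51%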;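 further: 0% = DMSO wells and 100% = benzethonium chloride 70 µM positive control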); conditions: K562-ABCB6 porphyrin accumulation, 1 h, at 10 µM, stronger effect = higher value
ATP-binding cassette sub-family B member 6 (Homo sapiens), sequence (Q9NP58 whole entry, looked up): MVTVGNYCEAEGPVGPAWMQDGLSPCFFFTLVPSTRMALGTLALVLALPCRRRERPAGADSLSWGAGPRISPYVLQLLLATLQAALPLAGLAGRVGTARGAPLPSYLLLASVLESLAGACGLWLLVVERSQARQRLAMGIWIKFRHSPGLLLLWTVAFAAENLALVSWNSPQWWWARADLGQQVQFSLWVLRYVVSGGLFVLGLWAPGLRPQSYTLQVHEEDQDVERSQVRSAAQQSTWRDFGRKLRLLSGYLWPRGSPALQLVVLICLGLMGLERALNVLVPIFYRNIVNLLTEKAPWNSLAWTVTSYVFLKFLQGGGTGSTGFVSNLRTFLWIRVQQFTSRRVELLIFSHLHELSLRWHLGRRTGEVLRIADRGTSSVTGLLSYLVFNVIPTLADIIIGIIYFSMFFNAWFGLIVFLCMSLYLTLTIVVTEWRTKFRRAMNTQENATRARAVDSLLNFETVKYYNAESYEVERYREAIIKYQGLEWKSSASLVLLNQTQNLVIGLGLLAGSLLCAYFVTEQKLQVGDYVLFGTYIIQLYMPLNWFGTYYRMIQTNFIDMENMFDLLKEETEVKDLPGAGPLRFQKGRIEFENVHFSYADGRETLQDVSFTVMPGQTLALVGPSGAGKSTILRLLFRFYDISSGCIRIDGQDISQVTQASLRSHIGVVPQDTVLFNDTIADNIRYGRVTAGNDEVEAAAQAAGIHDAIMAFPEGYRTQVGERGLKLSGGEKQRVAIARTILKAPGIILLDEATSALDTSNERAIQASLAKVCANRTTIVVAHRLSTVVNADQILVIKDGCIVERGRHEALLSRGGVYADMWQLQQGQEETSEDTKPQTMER

[15] = promoters of myeloid differentiation in arrested cells, primary screen, cell-based, GFP/MAC1 double positive, flow cytometry, validation set (AID 588685;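 active means differentiation response of at least 50%, scaled between solvent and reference control, from cells with both markers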;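 further: compound exposure lasts four days before antibody staining and flow analysis; 0% = DMSO wells and 100% = 5 µM fulvestrant positive control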); conditions: ER-HoxA9 marrow cells, stronger effect = higher value, normalized: vehicle 0, fulvestrant 100
[16] = molecular target: Beta-2 adrenergic receptor (Homo sapiens) (UniProt P07550); test: beta2AR agonists driving receptor internalization, pilot screen, cell-based, FAP fluorogen, flow cytometry, validation set (AID 504459;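 active means percent response above 42, roughly 3 SD of non-fluorescent test compounds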;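 further: agonist-driven loss of surface beta2AR via internalization measured by FAP dye flow cytometry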); conditions: Am2.2-beta2AR cells, FAP surface receptor flow cytometry; at 10 µM; stronger effect = higher value
Beta-2 adrenergic receptor (Homo sapiens), sequence (P07550 whole entry, looked up): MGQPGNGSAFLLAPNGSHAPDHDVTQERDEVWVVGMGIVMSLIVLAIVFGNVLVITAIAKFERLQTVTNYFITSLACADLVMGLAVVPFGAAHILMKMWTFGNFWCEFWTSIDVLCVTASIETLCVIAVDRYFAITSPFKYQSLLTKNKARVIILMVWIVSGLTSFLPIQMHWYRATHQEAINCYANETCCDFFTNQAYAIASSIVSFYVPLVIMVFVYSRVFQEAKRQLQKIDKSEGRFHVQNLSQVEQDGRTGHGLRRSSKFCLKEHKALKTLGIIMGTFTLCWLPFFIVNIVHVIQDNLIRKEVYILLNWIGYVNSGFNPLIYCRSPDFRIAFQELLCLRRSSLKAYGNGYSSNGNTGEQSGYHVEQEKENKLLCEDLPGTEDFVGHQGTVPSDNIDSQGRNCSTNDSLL

SMILES	percent of DMSO control GFP [1]	GFP response vs DMSO [2]	percent response of DMSO control [3]	GFP response vs DMSO [4]	GFP response, % of DMSO [5]	double positive events [6] [%]	vesicle binding response [6]	inhibition [7]	superoxide response (% of plate) [8]	aptamer binding inhibition [9]	inhibition [10]	response [11]	binding (% of control) [12]	efflux inhibition (fraction of control) [13]	inhibition [14]	differentiation response [15]	response [16]
CCOc1ccc(NC(=O)N[C@@H](CCSC)C(=O)OC)cc1	105% (inactive)	106% (inactive)	104% (inactive)	96.4% (inactive)	105% (inactive)	52.6	164% (inactive)	5.36% (inactive)	117% (inactive)	1% (inactive)	5.32% (inactive)	4.65% (inactive)	98.5% (inactive)	-0.47 (inactive)	6% (inactive)	9.49% (inactive)	–
CCOC(=O)C(=O)Nc1ccc(Oc2ccccc2)cc1	96.8% (inactive)	105% (inactive)	101% (inactive)	106% (inactive)	97.8% (inactive)	61.7	101% (inactive)	18.4% (inactive)	101% (inactive)	3% (inactive)	9.79% (inactive)	1.03% (inactive)	105% (inactive)	-0.05 (inactive)	4% (inactive)	-26% (inactive)	–
CCOC(=O)C1(CCCc2ccccc2)CCN(C2CCN(C(C)=O)CC2)CC1	97.1% (inactive)	101% (inactive)	99.8% (inactive)	92.3% (inactive)	92.4% (inactive)	52	138% (inactive)	-12.4% (inactive)	103% (inactive)	9% (inactive)	12.5% (inactive)	-6.58% (inactive)	109% (inactive)	0.37 (inactive)	9% (inactive)	-13.1% (inactive)	–
C=C(C)COc1ccc(-c2n[nH]c(C)c2-c2ccc(OC)cc2)c(O)c1	105% (inactive)	111% (inactive)	95.9% (inactive)	112% (inactive)	87.7% (inactive)	58.9	175% (inactive)	-9.57% (inactive)	101% (inactive)	-3% (inactive)	–	-1.12% (inactive)	107% (inactive)	0.75 (active)	10% (inactive)	-9.89% (inactive)	–
COc1ccc(CCN(C)CCCC(C#N)(c2ccc(OC)c(OC)c2)C(C)C)cc1OC (stereo not drawn)	105% (inactive)	104% (inactive)	98.8% (inactive)	95.4% (inactive)	99.7% (inactive)	63.8	183% (inactive)	2.56% (inactive)	101% (inactive)	-1% (inactive)	53.9% (inactive)	1.25% (inactive)	102% (inactive)	–	2% (inactive)	24% (inactive)	–
CNCCCC12CCC(c3ccccc31)c1ccccc12	101% (inactive)	107% (inactive)	90.8% (inactive)	95.3% (inactive)	96.7% (inactive)	66.4	234% (inactive)	11% (inactive)	–	-11% (inactive)	3.24% (inactive)	2% (inactive)	103% (inactive)	0.33 (inactive)	-7% (inactive)	18.8% (inactive)	28.2% (inactive)
CCOc1ccccc1OCCOc1ccc(F)cc1	101% (inactive)	98.3% (inactive)	100% (inactive)	88.1% (inactive)	91.1% (inactive)	63.4	193% (inactive)	-30.5% (inactive)	–	0% (inactive)	0.71% (inactive)	-0.31% (inactive)	104% (inactive)	0.24 (inactive)	1% (inactive)	12% (inactive)	7.79% (inactive)
CCOc1ccc(CCn2c(-c3ccco3)nc3ccccc3c2=O)cc1OCC	100% (inactive)	106% (inactive)	94.2% (inactive)	92.7% (inactive)	92.6% (inactive)	62.6	258% (inactive)	-18.1% (inactive)	–	1% (inactive)	3.57% (inactive)	-0.47% (inactive)	91.2% (inactive)	0.27 (inactive)	20% (inactive)	0.24% (inactive)	2.8% (inactive)
COc1ccc(CCNC(=S)NC(=O)/C=C/c2ccc(C)cc2)cc1OC	101% (inactive)	107% (inactive)	106% (inactive)	103% (inactive)	95.4% (inactive)	51.6	136% (inactive)	3.49% (inactive)	98.2% (inactive)	2% (inactive)	13.3% (inactive)	-1.1% (inactive)	106% (inactive)	0.22 (inactive)	4% (inactive)	-8.27% (inactive)	–
C[C@]12CC[C@@H]3c4cc(O)c(O)cc4CC[C@H]3[C@@H]1CC[C@@H]2O	98.8% (inactive)	98.3% (inactive)	95.4% (inactive)	81.5% (inactive)	90% (inactive)	65.9	236% (inactive)	16.1% (inactive)	–	3% (inactive)	2.25% (inactive)	-0.25% (inactive)	96.1% (inactive)	0.49 (active)	5% (inactive)	8.06% (inactive)	0.11% (inactive)
